In the library only some 4.5% were active in any assay of this set; here they are far more common.
FXN GAA850 act: increases GAA850 frataxin promoter reporter activity; 360,000 compounds, 0.56% hits; AID 540364; activation, % at 6 µM; HEK293 lucGAA850 FXN promoter luciferase reporter, 24 h; percent of 10 µM SAHA response;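 active = activation above the average of all compounds screened plus 3 SD, cutoff fixed separately per campaign, cut at about 7.5% in these data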;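 also: 0% = DMSO wells and 100% = 10 µM SAHA wells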
ssDAF-12 act: activators of S. stercoralis DAF-12 nuclear receptor. HEK293 ssDAF-12/GRIP1 lit1-tk-luc reporter, luminescence; % of 3 µM dafachronic acid response. activation, % at 6.8 µM. 370,000 compounds, 1% hits. AID 652126;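 active = activation above the mean over all tested compounds plus 3 SD, cut at about 0.9% in these data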;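 also: 0% = DMSO-only wells and 100% = 3 µM delta7-dafachronic acid wells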
DAX1 inh-1: blocks DAX1 repression of SF-1 activated StAR promoter. HEK293T StAR-luciferase reporter, SF-1/DAX-1 repression relief. inhibition, % at 6.8 µM. 370,000 compounds, 1.1% hits. AID 652010;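 active = inhibition above the mean over all tested compounds plus 3 SD, cut at about 3.6% in these data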;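 also: 0% = DAX-1 cells with DMSO and 100% = cells lacking DAX-1 with DMSO; higher inhibition means more luminescence from relief of DAX-1 repression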
hgDAF-12 ag: activates the H. glycines DAF-12 receptor ligand-binding domain; HEK293 GAL4-hgDAF12 UAS-luciferase reporter, agonist luminescence; normalized to butyrate control; AID 687014; activation, % at 6.8 µM; 370,000 compounds, 1.8% hits;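 active = activation above a cutoff set at the mean of all screened compounds plus 3 SD, cut at about 10% in these data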;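 also: 0% = DMSO wells and 100% = sodium butyrate wells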
hcDAF-12 act: H. contortus DAF-12 activation, primary screen. HEK293 hcDAF-12 lit1-tk-luc reporter, luminescence; 0% DMSO, 100% Δ7-dafachronic acid. activation, % at 6.8 µM. 370,000 compounds, 1.4% hits. AID 652067;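 active = activation above the mean of all tested compounds plus 3 SD, cut at about 5.5% in these data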;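 also: 100% = response to 3 µM Δ7-dafachronic acid high control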
DAX1 inh-2: NR0B1 (DAX1) inhibition; P51843; 340,000 compounds, 0.99% hits; inhibition, % at 6.75 µM; HEK293 Gal4-DAX1 luciferase reporter, luminescence;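 active = inhibition above the mean over all tested compounds plus 3 SD, cut at about 4.2% in these data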;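 also: 0% = DAX1-transfected cells with DMSO and 100% = empty-vector control cells with DMSO; inhibition shows as a rise in luminescence from relieved DAX1 repression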
Target sequence (P51843 207-470 limits assumed): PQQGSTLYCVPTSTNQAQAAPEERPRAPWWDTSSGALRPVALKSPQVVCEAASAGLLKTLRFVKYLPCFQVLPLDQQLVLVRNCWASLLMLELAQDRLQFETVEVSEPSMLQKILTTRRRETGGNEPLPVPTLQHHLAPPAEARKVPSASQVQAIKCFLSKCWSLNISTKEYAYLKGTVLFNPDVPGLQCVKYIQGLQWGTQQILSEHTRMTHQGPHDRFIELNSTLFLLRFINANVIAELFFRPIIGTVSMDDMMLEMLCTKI
hgDAF12 ag: confirmation of H. glycines DAF-12 agonists; shares compounds with hgDAF-12 ag; HEK293 GAL4-hgDAF12 luciferase reporter, agonist mode; percent of butyrate response; activation, % at 6.8 µM; 3,300 compounds, 80% hits;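 active = mean activation over triplicate wells above the hit cutoff derived from the earlier primary screen, cut at about 11% in these data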;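 also: 0% = DMSO low control and 100% = 2 mM sodium butyrate high control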
LXR ag 2: counter-screen for DAF-12 agonists: agonists of human LXR-beta | 3,300 tested, under 10 active | shares compounds with hgDAF-12 ag | activation, % at 6.8 µM | HEK293 Gal4-LXR luciferase reporter, 24 h;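 active = mean activation of the triplicate above a set limit carried over from the primary screen, none filed active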
Active calls of the source: *; / = not tested or not shown.

SMILES	FXN GAA850 act	ssDAF-12 act	DAX1 inh-1	hgDAF-12 ag	hcDAF-12 act	DAX1 inh-2	hgDAF12 ag	LXR ag 2
O=C(Nc1nc(-c2nc3ccccc3s2)cs1)c1ccco1	3	0	4.5*	19*	2	1	7	0
CCOc1ccc(C(=O)Nc2ccc(S(=O)(=O)Nc3nccc(C)n3)cc2)cc1OCC	2	-1	0	1	-1	-1	/	/
Cc1ccc(-c2cc(N)n(-c3ccc(F)cc3)n2)cc1	6	-1	4.3*	15*	5	1	10	1
Cn1nnc(NCc2cc(Br)ccc2OCc2ccccc2F)n1	1	-2	0	17*	-1	0	2	0
O=C1CNCc2[nH]c3ccccc3c2N1c1ccccc1	-1	0	0	6	2	-1	/	/
CCOC(=O)[C@H](CCc1ccccc1)N[C@@H](C)C(=O)N1Cc2cc(OC)c(OC)cc2C[C@H]1C(=O)O	/	-1	-1	2	-1	/	/	/
COc1ccc(C(=O)c2coc3ccc(O)cc23)cc1	1	1	3	16*	5	2	20*	1
c1ccc(OCc2nnc(-c3ccccc3)o2)cc1	5	-1	3	8	0	1	/	/
CCC(C)NC(=O)Cn1c(COc2ccc(Cl)cc2Cl)nc2ccccc21 (configuration not stated)	2	0	3	16*	3	0	17*	1
[O-][n+]1ccccc1/C=C/c1ccccc1	1	-1	0	0	1	2	/	/
CC(C)(C)c1ccc(-c2nnc(NC(=O)c3ccccc3)s2)cc1	-1	-1	1	-3	0	0	/	/
CC(=O)c1ccc(-c2cnc3c(NC=O)cc(-c4ccc(N5CCN(C)CC5)cc4)cn23)cc1	6	0	1	17*	2	/	10	0
OCc1ccc(N=Nc2ccccc2)cc1	-6	0	2	13*	3	3	17*	1
CCCSc1nn2c(=O)c3ccccc3nc2s1	2	-1	3	15*	4	0	16*	1
COc1ccc(C[N+]2=C(N)NC3=C4CCCCC4n4c(=O)n(-c5ccccc5)c(=O)n4C3C2)c(OC)c1 (configuration not stated)	/	-2	-1	0	-1	/	/	/
COC(=O)C[C@H]1CC[C@H]2[C@H](COc3ccc(NC(=O)c4ccccc4F)cc3C(=O)N2C)O1	/	-2	1	1	-2	/	/	/
Cc1ccc(Nc2nc(-c3ccc(C)cc3)c(CC(=O)O)s2)cc1	3	-1	0	6	4	0	/	/
CCn1c(C)nc2cc(C(=O)OC)ccc21	4	-1	1	2	1	0	/	/
CCCCNC(=O)CN1C(=O)CSc2ccc(S(=O)(=O)N3CCOCC3)cc21	1	-2	2	-1	-1	1	/	/
O=C(N/N=C/c1ccc(N2CCOCC2)cc1)c1cccs1	7	-1	4.4*	20*	3	1	14*	1
O=[N+]([O-])c1ccccc1S(=O)(=O)Nc1cccc(-c2ccc(N3CCCC3)nn2)c1	1	-1	2	3	1	0	/	/
O=C(c1ccc2nc(Cc3ccccc3F)oc2c1)N1CCCC1	4	0	3	15*	5	2	14*	0
CS(=O)(=O)N1N=C(c2ccc(Br)cc2)CC1c1cccs1 (configuration not stated)	5	-1	0	14*	3	2	10	1
C=CCSc1nnc(-c2ccc(Cl)cc2Cl)o1	1	0	3	14*	4	2	14*	1
C/C(=N/NC(=O)CN1CCN(Cc2ccccc2Cl)CC1)c1cccc(O)c1	/	-2	-1	5	-1	/	/	/
Cc1ccc(Cn2nnc3c2-c2ccccc2S(=O)(=O)N(C)C3)cc1	/	-2	-1	-3	-2	/	/	/
